Data taken from PubChem BioAssay AID886 (National Center for Advancing Translational Sciences (NCATS), 2007).
Among all 73,000 compounds or so, about 2,500 (3.4%) were called active. Not shown: some 7% with an inconclusive outcome. This is one part of a sample in which actives are shown more often than they occur. Calls come from the whole dose curve; as a rule, active = well fitted inhibition curve with a large enough effect; inconclusive = small, poorly fitted or top-dose-only effect; inactive = no such curve, though single readings can be large or run the other way.
% is set by controls: 0 for no effect and ±100 for the full control effect; potency is the fitted concentration of half-maximal effect.
Note: nearly all actives have a fitted effect of over 60% in size.

The compounds below were run against 3-hydroxyacyl-CoA dehydrogenase type-2 (Homo sapiens) (UniProt Q99714) (assay: qHTS Assay for Inhibitors of HADH2 (Hydroxyacyl-Coenzyme A Dehydrogenase, Type II)). Settings: recombinant HADH2, NADH fluorescence, beta-hydroxybutyryl-CoA; series mostly up to 57.1 µM; activity change, negative = inhibition: at the top concentration.
Chain of 3-hydroxyacyl-CoA dehydrogenase type-2 (Homo sapiens) (Q99714 whole entry, looked up): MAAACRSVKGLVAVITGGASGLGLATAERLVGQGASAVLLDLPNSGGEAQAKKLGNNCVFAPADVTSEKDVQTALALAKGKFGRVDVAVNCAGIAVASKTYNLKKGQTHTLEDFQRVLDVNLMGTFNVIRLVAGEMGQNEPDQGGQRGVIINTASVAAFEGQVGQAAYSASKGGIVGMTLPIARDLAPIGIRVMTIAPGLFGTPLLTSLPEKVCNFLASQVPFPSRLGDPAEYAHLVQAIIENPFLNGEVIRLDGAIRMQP
Chain of 3-hydroxyacyl-CoA dehydrogenase type-2 (Homo sapiens) (Q99714 whole entry, looked up): as above
Procedure, shortened: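 NADH fluorescence (ex 360/em 450 nm) read every 30 s for 4 min; activity taken as last-minus-first time point difference. Enzyme 20 nM, NAD+ 1 mM, beta-hydroxybutyryl-CoA 90 uM, pH 9.0 Tris buffer.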
For COc1ccc(N)c(C)c1, the “activity change, negative = inhibition” value was -15.2% (inactive).
For CCN1C(=O)/C(=C\N2CCN(c3cccc(Cl)c3)CC2)SC1=S, the “activity change, negative = inhibition” value was -1.99% (inactive).
c1ccc(CSc2nnc(-c3ccco3)c(-c3ccco3)n2)cc1 was tested, and the Potency was 5.01 µM (active).
With CN1CCc2nc(-c3ccccc3)c(-c3ccccc3)cc2C1 the activity change, negative = inhibition was -8.44% [at 11.4 µM] (inactive).
In the case of Cc1nc2cnc(N3CCN(C)CC3)nc2n(C[C@H]2CCCO2)c1=O, the “activity change, negative = inhibition” value was 75.2% (inactive).
O=C(Oc1ccc2c(c1)CN(Cc1ccccc1)CO2)c1ccccc1 was tested, and the activity change, negative = inhibition was -11.9% [at 11.4 µM] (inactive).
COc1ccccc1-c1nc(NCc2cccs2)c2ccccc2n1 was tested, and the “activity change, negative = inhibition” value was -23.6% (inactive).
With CC1(CCC(=O)OC2CCCCC2)OCCO1 the “activity change, negative = inhibition” value was -20.4% [at 11.4 µM] (inactive).
With Cc1cccc(NC(=O)CSc2nc3c(c(=O)[nH]2)CCC3)c1C the “activity change, negative = inhibition” value was 2.6% (inactive).
With O=C(Oc1cccnc1)c1cc2ccccc2oc1=O the Potency was 20 µM (active).
For CO[C@H]1COC(=O)C/C=C\[C@H](C)COC(=O)[C@@H](OCc2ccccc2)/C=C\[C@@H]1C, the activity change, negative = inhibition was 8.32% [at 11.4 µM] (inactive).
CCc1cc(=O)oc2cc(C)cc(OC(C)C(=O)O)c12 (stereo not given) was tested, and the “activity change, negative = inhibition” value was 35.9% (inactive).
For Cc1cc2c(cc1C)NC1=C(N2)O[C@H](c2c[nH]c3ccc(COc4ccccc4)cc23)C1=O, the activity change, negative = inhibition was 0.634% [at 11.4 µM] (inactive).
Cc1ccccc1NC(=O)c1ccccc1 was tested, and the “activity change, negative = inhibition” value was -21.2% (inactive).
In the case of O=C(c1ccc(F)cc1)C1CCN(CCCCc2ccccc2)CC1, the “activity change, negative = inhibition” value was 9.57% (inactive).
In the case of COc1ccc(-n2c(=O)c(C)nc3cnc(N4CCOCC4)nc32)cc1, the “activity change, negative = inhibition” value was -4.99% (inactive).
For CCOC(=O)c1[nH]c2ccc(OC)cc2c1NC(=O)N1CCOCC1, the Potency was 25.1 µM (active).
With COC(=O)C1(Cc2ccccc2)C=C2C(=C(C)C(=O)C2C)CN1 (stereo not given) the “activity change, negative = inhibition” value was -6.45% (inactive).
In the case of c1ccc(-n2nnnc2N2CCOCC2)cc1, the “activity change, negative = inhibition” value was 5.51% (inactive).
Cc1ccc(-n2c(N)c(C(=O)N3CCOCC3)sc2=S)c(C)c1 was tested, and the Potency was 3.16 µM (active).
In the case of COc1ccc(-c2nc3cnc(Oc4ccccc4)nc3n(Cc3cccs3)c2=O)cc1, the “activity change, negative = inhibition” value was 0.264% (inactive).
c1ccc2[nH]c(NCCN3CCOCC3)nc2c1 was tested, and the “activity change, negative = inhibition” value was -7.67% (inactive).
For O=C(c1ccco1)N1CCC2(CC1)CN(c1ncccn1)C2, the “activity change, negative = inhibition” value was 2.51% (inactive).
CC(C)CSC[C@@H]1O[C@H](n2cnc3c(N)nccc32)[C@H](O)[C@@H]1O was tested, and the activity change, negative = inhibition was 7.39% [at 11.4 µM] (inactive).
With Nc1ccc(-c2nnc(-c3ccc(-c4ccccc4)cc3)o2)cc1 the Potency was 31.6 µM (active).
With CCCC[C@H]1C(=O)N(c2ccccc2)N(c2ccc(O)cc2)C1=O the activity change, negative = inhibition was -44.1% [at 25.6 µM] (inactive).
In the case of Cc1c(C(=O)N2CCOCC2)[nH]c2ccc(OCc3ccccc3)cc12, the “activity change, negative = inhibition” value was -11.1% (inactive).
O=C(Nc1nncs1)c1ccccc1NS(=O)(=O)c1cccs1 was tested, and the Potency was 31.6 µM (active).
In the case of CC(=O)/C(=N\N=C(N)N)c1ccccc1, the activity change, negative = inhibition was 5.03% [at 11.4 µM] (inactive).
NS(=O)(=O)c1cc(C(=O)O)c(Cl)c([N+](=O)[O-])c1Cl was tested, and the activity change, negative = inhibition was 11.6% [at 11.4 µM] (inactive).
